Results taken from PubChem BioAssay.

Test: probe aLAP1 signal on lysate-treated microarray – cell lysate, small-molecule microarray, COS7 lysate, primary screen (AID 1124);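 note: lysate comes from COS7 cells expressing LAP1 and is applied at 0.3 µg/mL; score merges spot fluorescence near 667 nm with signal-to-noise over triplicate slides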
Conditions: probe aLAP1, fluorescence, higher = more signal

| SMILES | composite z-score |
| --- | --- |
| CC#CC(=O)Oc1ccccc1C=CC(=O)OCC | -0.021 |
| CC(C)CNC(=O)[C@@]1(Cc2ccccc2I)c2ccccc2C(=O)N(C2CCCCC2)[C@H]1c1ccc(CO)cc1 | 2.06 |
| O=C(c1ccccc1)N1C(=O)[C@]2(COC(c3ccc(OCCCO)cc3)=N2)Cc2ccccc21 | 0.771 |
| CC(C)(C)OC(=O)CC[C@]1(C(=O)N2CCOCC2)N=C(c2ccc(OCCCO)cc2)O[C@H]1c1ccccc1N=[N+]=[N-] | 0.947 |
| COCCOC(=O)N1C(=O)[C@@]2(c3cc(C#CCC(C(=O)OC)C(=O)OC)ccc31)[C@H](c1ccccc1OCCO)N1[C@H](c3ccccc3)[C@H](c3ccccc3)OC(=O)[C@H]1[C@@H]2C(=O)NC[C@H](O)c1ccccc1 | 0.412 |
| COCCCNC(=O)[C@]1(CCC(=O)OC(C)(C)C)N=C(c2ccc(OCCCO)cc2)O[C@@H]1c1ccccc1CN=[N+]=[N-] | 1.8 |
| CCOC(=O)C1=C[C@@H](C(C)(C)C)N(S(=O)(=O)c2ccc(C)cc2)[C@H]1c1ccc(F)cc1 | 0.397 |
| COc1cc(NN2C(C(O)c3ccco3)C=CC3C(=O)N(c4ccccc4)C(=O)C32)cc(OC)c1OC (stereo not given) | 0.166 |
| CCC(CC)C(O)C1C=CC2C(=O)NC(=O)C2N1Nc1ccc(Cl)cc1Cl (stereo not given) | 1.02 |
| CCCC[C@H]1OB(O)C[C@H]2C1=C(COC)Cn1c(=O)n(-c3ccccc3)c(=O)n12 | 0.0521 |
| C=C(COC)/C(=C/C[C@@H](OC(C)=O)c1ccc(OCCO)cc1)c1cnc2ccccc2c1 | 0.999 |
| CN(C)C(=O)[C@@]1(CCS(=O)(=O)c2ccccc2)COC(c2ccc(OCCCO)cc2)=N1 | 0.441 |
| CCCCCCc1nc(-c2ccc(OC)nc2)cc2c1[Si](C(C)C)(C(C)C)O[C@H]2c1ccccc1 | -0.08 |
| O=C(CS)NCCCCCCNC(=O)[C@@H]1C[C@@H]2C(=O)N[C@@H](Cc3ccccc3)C(=O)N2[C@@H]1c1cccc(OCCO)c1 | -0.488 |
| COC(=O)[C@@]1(Cc2ccc(OC)cc2)[C@H]2c3cc(C(=O)N(C)C)n(Cc4ccc(S(C)(=O)=O)cc4)c3C[C@H]2CN1C(=O)c1ccccc1 | 0.969 |
| O=C1C[C@@](C(=O)NC2CC2)(c2ccc([N+](=O)[O-])cc2)[C@@H](c2ccc(CO)cc2I)N1C1CCCCC1 | -0.0328 |
| CN1C=C(C(=O)OCCS(C)(=O)=O)C(C(=O)OCCS(C)(=O)=O)=CC(c2ccc(CO)cc2)=CC1C1CC1 (stereo not given) | 0.901 |
| O=C1NC(=O)C2C1C=CC(C(O)c1cc(C(F)(F)F)cc(C(F)(F)F)c1)N2Nc1ccccn1 (stereo not given) | 0.536 |
| CN(C)CCCCCCNC(=O)[C@@H]1C[C@@H]2C(=O)N[C@@H](Cc3ccccc3)C(=O)N2[C@@H]1c1ccc(O)cc1 | -0.453 |
| Cc1nc2cc(Br)ccc2c(=O)o1 | 0.108 |
| O=C(NC1CC1)[C@@H]1c2ccccc2C(=O)N(Cc2ccccc2Cl)[C@H]1c1ccc(CO)cc1 | 0.108 |
| O[C@@H](Cc1ccccc1)[C@H]1C2C=CCCC=C2CN1Cc1cccc(Cl)c1 (stereo not given in full) | 0.536 |
| COCCOC(=O)N1C(=O)[C@@]2(c3cc(C#CCNC(N)=O)ccc31)[C@H](C(=O)N1CCN(c3ncccn3)CC1)[C@H]1C(=O)O[C@H](c3ccccc3)[C@H](c3ccccc3)N1[C@@H]2c1ccc(OCCO)cc1 | 0.437 |
| COCCOC(=O)N1C(=O)[C@@]2(c3cc(C#CCNC(N)=O)ccc31)[C@H](C(=O)Nc1nc3ccccc3s1)[C@H]1C(=O)O[C@H](c3ccccc3)[C@H](c3ccccc3)N1[C@@H]2c1ccc(OCCO)cc1 | 0.422 |
| CC(C)C(O)C1C=CC2C(=O)N(c3ccccc3)C(=O)C2N1Nc1ccc([N+](=O)[O-])cc1 (stereo not given) | 0.894 |
| CCOC(=O)C[C@H]1[C@H](OC(=O)c2ccccc2-c2ccccc2)[C@@H](NC(=O)CC(C)C)c2cc(OCCCO)ccc2N1C(=O)Cc1ccc(OC)cc1 | -0.201 |
| C=C(CCCC)/C(=C/C[C@H](OC(C)=O)c1ccccc1OCCO)c1cc(C(=O)OC)ccc1OC | 0.095 |
| C=CCC(OC(C)=O)[C@@H]1[C@@H](N(Cc2ccc(-c3ccccc3)cc2)C(=O)Cc2ccc(OC)cc2)c2cc(OCCCO)ccc2N1C(=O)Cc1ccc2ccccc2c1 (stereo not given in full) | -0.149 |
| COc1ccc(CCNC(=O)[C@@]2(Sc3ccc(C)cc3)CC(=O)N(C3Cc4ccccc4C3)[C@@H]2c2ccc(CO)cc2I)cc1 | -0.286 |
| COC(=O)[C@@]1(Cc2ccccc2)N=C(c2ccc(OCCCO)cc2)O[C@H]1c1ccccc1 | 1.07 |
